High-throughput results: PubChem BioAssay, National Center for Advancing Translational Sciences (NCATS)
The list is not random: actives were taken first. Their share in the collection is about 8%.
RORg inh = qHTS for inhibitors of ROR gamma transcriptional activity | Drosophila S2 Gal4-RORgamma UAS-luciferase reporter, 20 h | Potency, µM (doses to about 53.6 µM), for the others: at the highest dose activity change, negative = inhibition, usual class: inhibitors | hit rate 5.4% among 310,000 | AID 2551, 2010; also: potency is read from the fitted curve at half-maximal effect; nearly all actives have a fitted effect of over 60% in size
Target sequence (P51450 whole entry, looked up, the tested form may be a part): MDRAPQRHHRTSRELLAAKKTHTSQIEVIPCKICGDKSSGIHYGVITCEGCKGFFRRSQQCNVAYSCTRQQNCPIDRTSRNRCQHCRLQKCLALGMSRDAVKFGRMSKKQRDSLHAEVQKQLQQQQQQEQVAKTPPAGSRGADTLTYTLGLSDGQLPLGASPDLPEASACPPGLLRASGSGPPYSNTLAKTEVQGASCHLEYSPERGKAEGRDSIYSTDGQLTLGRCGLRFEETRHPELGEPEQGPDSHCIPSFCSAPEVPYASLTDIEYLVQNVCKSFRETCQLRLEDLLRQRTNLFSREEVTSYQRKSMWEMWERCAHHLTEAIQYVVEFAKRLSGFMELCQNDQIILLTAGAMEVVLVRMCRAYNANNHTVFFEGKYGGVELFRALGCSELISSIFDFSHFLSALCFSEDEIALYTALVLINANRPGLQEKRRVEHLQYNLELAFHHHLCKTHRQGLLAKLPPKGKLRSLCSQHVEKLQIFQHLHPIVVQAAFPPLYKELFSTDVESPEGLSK
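ROR gamma transcriptional activity was tracked as Gal4-UAS luciferase output in stably transfected Drosophila Schneider cells, with compound added 1 hr before 700 uM copper sulfate induction and a 20 hr ambient-temperature incubation.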
Coupling enz = qHTS Assay for Inhibitors of Fructose-1,6-bisphosphate Aldolase from Giardia Lamblia: Coupling assay counterscreen; coupling enzyme system counterscreen, AmpLite Red fluorescence; activity change, negative = inhibition, % at 58.2 µM, hits read low; hit rate 0.67% among 290,000; AID 2472, 2010; in the data active = activity change below about -30%
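Compounds tested against the coupling enzymes alone at 57.5 uM final; readout was AmpLite Red fluorescence (525/598 nm) after 20 min at RT.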
TSHR antag = Antagonists of the Thyroid Stimulating Hormone Receptor: HTS campaign; Thyrotropin receptor (Homo sapiens), P16473; TSHR-expressing cells, TSH-stimulated cAMP HTRF, 2 h; stronger effect = lower value; activity change, negative = inhibition, % at 11.5 µM; hit rate 0.2% among 330,000;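 active = activity change below a set negative limit, meaning inhibition stronger than a set level, cut at about -70% in these data; inconclusive = activity change between two set negative limits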
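Inhibition of cAMP made by TSHR-expressing cells under TSH stimulation (4nM final, EC80; 2 h, 37 deg C) is quantified with a one-step lysis HTRF kit, anti-cAMP cryptate versus cAMP-d2.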
ELG1 DNA repair = qHTS screen for small molecules that inhibit ELG1-dependent DNA repair in human embryonic kidney (HEK293T) cells expressing luciferase-tagged ELG1; HEK293T ELG1-luciferase reporter, luminescence, 16 h; DNA damage induced by 5-fluorouridine; Potency, µM (titrated, usually from 46.1 µM), without a hit: top-dose activity change, negative = inhibition, most hits filed as inhibitors; hit rate 2.3% among 330,000; also: potency is read from the fitted curve at half-maximal effect; nearly all actives have a fitted effect of over 55% in size
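In this reporter screen, reduction of luminescence relative to DMSO vehicle indicated activity. Compounds and 5-fluorouridine were added together to 2,000 cells per well, incubated for 16 hr at 37 °C, then developed with ONE-Glo.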
VP16 counter = VP16 counterscreen qHTS for inhibitors of ROR gamma transcriptional activity; Drosophila S2 Gal4-VP16 UAS-luciferase, luminescence, 20 h; Potency, µM (doses to about 53.6 µM), for the others: at the highest dose activity, negative = inhibition, actives largely listed as inhibitors; hit rate 3.5% among 310,000;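 also: Gal4-VP16 expression switched on by copper sulfate through the metallothionein promoter; potency is read from the fitted curve at half-maximal effect; nearly all actives have a fitted effect of over 50% in size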
* marks the source's active call; other numbers are inactive results; ? = inconclusive; / = no result given; [ ] = remark or other dose. Unless noted, calls follow the shape of the dose curve; as a rule, active = well fitted curve in the direction sought with a large enough effect; inconclusive = small, poorly fitted or top-dose-only effect, or another doubt; inactive = no such curve, though single readings can be large; an effect the other way counts as inactive or inconclusive. % is scaled to controls: 0 for no effect and ±100 for the full control effect.

SMILES	RORg inh	Coupling enz	TSHR antag	ELG1 DNA repair	VP16 counter
CC(/C=N/NC(=O)c1cccc([N+](=O)[O-])c1)=C\c1ccccc1	-25.6%	-2.4	9.2	14.2%	-10.8%
CCNC(=S)N=Nc1c(O)n(Cc2ccc(Cl)cc2)c2ccccc12	4.47µM*	0.7	-9.7	-26.8%	?
COC(=O)c1ccc2nc(NC(=O)C(C)(C)C)sc2c1	2µM*	-0.1	-19.7	?	7.08µM*
COc1cccc(CNC(=O)c2ccccc2SCC(=O)N2CCCC2)c1	/	/	5.8	3.2%	/
COc1ccccc1C(=O)Nc1cc(C)c(OCC(=O)N2CCOCC2)c(C)c1	-7.0%	/	-1.1	3.5%	-10.1%
C=CCNC(=S)Nc1nc2c(cc1C(=O)OCC)COC(C)(C)C2	10µM*	0.9	-2.1	?	-5.3%
COC(=O)C1=NOC2(C=C(Br)C(OC)=C(Br)C2=O)C1 (stereo not given)	1.78µM*	2.4	/	/	2.51µM*
Cc1cc(C)c(NC(=O)CCc2c(C)noc2C)c(C)c1	/	/	-4.9	7.0%	/
COc1ccc(-c2csc(NC(C)=O)n2)cc1OC	50.5%	-3.4	8.0	?	18.8%
O=C(c1ccncc1)N1CCC2(CCCN(c3ccccn3)C2)CC1	12.7%	2.1	/	/	5.3%
Cc1ccccc1C(=O)NCCCNC(=O)c1ccccn1	-2.4%	-0.5	5.2	6.6%	2.7%
COc1ccc(/C=C2/C(=O)N(CC3CCCO3)C(=S)N2C)c(OC)c1 (stereo not given)	18.1%	-3.1	-11.3	-4.4%	3.6%
COc1cc(SC)ccc1C(=O)N1CCC(Cc2ccccc2)CC1	-0.6%	-0.3	-9.8	/	-4.2%
O=S1(=O)c2cccc3cccc(c23)N1Cc1nnc(-c2ccccc2Br)o1	?	-5.6	-18.9	23.1µM*	-14.7%
C/C(=N\NC(=O)COc1ccc(C(C)(C)C)cc1)c1cc2ccccc2o1	?	-0.6	11.9	?	?
COc1ccc(-c2csc3ncnc(NCCN4CCOCC4)c23)cc1	-6.6%	-1.0	-22.1	13µM*	-2.0%
Fc1ccc(-c2cc(-c3nnc4n3CCCCC4)c3ccccc3n2)cc1	?	-0.2	-6.3	-6.8%	11.2µM*
O=C(c1ccco1)N1CCN(Cc2nnc(-c3cccc(Br)c3)o2)CC1	-9.4%	-4.4	13.6	-27.6%	-13.5%
C/C(=N\Nc1cccc(C(=O)O)c1)c1ccc(Cl)s1	?	5.0	-5.4	?	-10.7%
Cc1ccc(NC(=S)Nc2ccc3cn[nH]c3c2)cc1C	12.6µM*	2.5	-1.7	?	5.01µM*
COc1cccc(C(=O)NCCS(=O)(=O)N2CC(C)CC(C)C2)c1 (stereo not given)	/	/	6.3	4.7%	/
O=c1[nH]c2cc3c(cc2cc1CN(Cc1cccnc1)C(=S)NCc1ccco1)OCCO3	?	2.1	2.3	9.2µM*	9.0%
Cc1cc(=O)oc2c(O)c(O)ccc12	?	-36.0*	/	/	-12.9%
C#C[C@]1(O)CC[C@H]2[C@H]3[C@H](CC[C@@]21C)C1=C(CC(=O)CC1)C[C@@H]3C	-4.1%	/	/	/	-3.2%
Cc1ccc(C)c(NC(=S)NCc2ccccc2)c1	3.16µM*	-3.1	4.4	-3.8%	5.01µM*
SMILES	RORg inh	Coupling enz	TSHR antag	ELG1 DNA repair	VP16 counter
CC1(C)Cc2c(c(N3CCOCC3)nc3sc(C(N)=O)c(N)c23)CO1	8.6%	-30.4*	4.6	5.17µM*	-15.5%
CCN1CCN(C(=O)c2ccc3c(=O)n(C4CCCC4)c(=S)[nH]c3c2)CC1	7.08µM*	-1.2	-5.9	-7.9%	14.1µM*
CCCOc1ccc(-c2nnc(-c3ccco3)o2)cc1	4.47µM*	1.4	21.5	?	?
CNC(=O)C1CC(=O)N(c2ccc(OCC(=O)Nc3ccc(OC)cc3)cc2)C1 (stereo not given)	/	/	7.7	3.0%	/
Cc1cc(N2CCOCC2)nc2ccc(NC(=S)NC(C)C)cc12	10µM*	1.8	-3.8	0.0%	?
Cc1ccc2nc(-c3ccc(NC(=O)COC(=O)c4ccco4)cc3)sc2c1	0.398µM*	1.8	-1.0	?	7.08µM*
Cc1ccc(OCCn2c(Br)nc3c2c(=O)n(C)c(=O)n3C)cc1	?	-49.9*	-1.2	5.17µM*	-26.2%
COc1cc(NC(=O)c2ccco2)c(OC)cc1NC(=O)CCC(=O)Nc1cc(C)cc(C)c1	?	1.5	-4.7	20.6µM*	-3.4%[0.365 µM]
Cc1ccccc1NC(=S)NCC1CCC(CNC(=S)Nc2ccccc2C)CC1 (stereo not given)	15.7%	0.0	29.3	?	-3.7%
CCCc1nc2ccccc2n1Cc1ccccc1OC	6.31µM*	5.8	-17.0	?	?
COC(=O)[C@H](C)NC(=O)C/C=C\[C@@H](C)[C@H]1C=C[C@H](O)[C@@H](CO)O1	-15.7%[10 µM]	0.4	/	/	11.4%[10 µM]
CCc1nc(N[C@H](C(=O)O)C(C)C)c2oc3ccccc3c2n1	-4.7%	10.0	-7.0	0.0%	9.0%
CCCC[C@]12Cc3c(ccc4ccccc34)C(O1)C1=C(O2)C(=O)c2ccccc2C1=O	-23.1%[10 µM]	-7.1	/	/	-3.6%[10 µM]
COCc1cccc(C(=O)NC(c2ccccc2)c2ccccc2)c1	21.1%	1.2	-3.7	0.2%	-11.9%
COc1ccccc1CN1CC[C@@]2(CCCN(S(=O)(=O)c3ccccc3)C2)C1	4.0%	4.3	/	/	7.9%
COC(=O)C1=C(C(=O)OC)[C@@H]2N(C)c3ccccc3[C@@]23C[C@@H](CO)N(C(=O)c2cc(C)oc2C)C3=N1	/	0.0	/	/	/
COc1ccc(C(=O)c2oc3ccccc3c2N)cc1	1.5%	-8.6	10.5	?	10µM*
COc1ccc(-c2nn(-c3ccccc3)cc2/C=N/n2cnnc2)cc1OC	6.9%	-1.1	-6.7	?	1.5%
Clc1ccc(-n2nnc(-c3nccs3)n2)cc1Cl	15.9%	2.0	-4.7	?	9.1%
NCCO/C=C/[C@H](N)C(=O)O	14.5%[10 µM]	/	/	/	1.4%
COc1ccc2nc3c(cc2c1)Cc1ccccc1-3	2.51µM*	-24.7	/	/	2.51µM*
CCCn1c(SCC(=O)Nc2sc(C)c(C)c2C#N)nnc1C(C)C	30.2%	-1.4	32.1	20.6µM*	-19.7%
COCCNC(=O)c1ccc(S(=O)(=O)N2CCCc3ccccc32)cc1	-5.2%	0.8	-6.8	?	15.8µM*
C=CC[C@@H]1C=C[C@H](O/N=C(\C)CCN2CCCCc3nc(C)c(C)cc32)[C@H](CO)O1	-15.7%[10 µM]	0.6	/	/	7.6%[10 µM]
